Results on 22 sequences are retold here after the supplement of paper PMC6555819.

In this assay the test system is PXR:RXRa (NR concentration 270 nM, RXRa partner concentration 90 nM). As to the kind of experiment: PBM binding z-score (relative to random genomic background probes); higher = stronger binding; sequences stand for … in GC…GCGATTGACAGCGTAGAATGAAGG
The procedure, abridged: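 On custom Agilent 4×180K arrays, double-stranded probes with 34-nt variable regions carried direct-repeat seeds, single-nucleotide variants, half-site ablations or random human genomic background. Ligand-free nuclear receptor dimers were applied for 1 h, and binding was read with antibodies against each partner (one per run). Binding z-scores come from regression-normalized fluorescence, with the random background probes as reference.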
The sequence CCGACTGGGGCATAAGGTTACTATAAGCCAGCCC displayed a PBM binding z-score of 0.29.
Sequence CTCGAAAGGTCGGTTGAGGTGAGTACACGGATAA gave a PBM binding z-score of 3.2.
Consider AATACAGGGTCACTATGCCAGAGTAGGTACGAAT, for which the PBM binding z-score amounted to 2.9.
With TAGCCTAGGTCAGATCGGGCCTGTATACGCTATA, the PBM binding z-score worked out at 0.238.
TATACAGGGTCAAAGGCCAGGGTACGAATGTCGA: the PBM binding z-score amounted to 4.41.
For the sequence TCTAGTTGGTCACGGAGGTCACACTCGACGGGTA, the PBM binding z-score came out at 4.31.
For the sequence AGTTAAAGTTCACTAGGTAACGTAAGATTCAGCT, the PBM binding z-score is 3.54.
The sequence CCTTACGGGTCACTGACAGGTTATACCATTTGGA gave a PBM binding z-score of 3.75.
Consider ACCGAAAGGTCGTGAGGTGAGTATACAGAAAGGC, for which the PBM binding z-score amounted to 3.29.
As to CGTCCAAGGTGAAGGTCAGTGAAAGAGACTCGAA, the PBM binding z-score came out at 1.43.
ATCTCTAGGTAGGACTCAGTTCAGTGAAGAACGC showed a PBM binding z-score of 0.751.
Next, ACTATTAGTTGAGACGACGGCAACCGATAGGTTG: -0.384; ATCACTAGGTAAGACTCAGTTCAGTGAAGAACGC: 0.891; TCATATAGGTAAATGCTAGGTGTAAGTCCGATCT: 0.655.
Consider CTCGAAAGGTCGTGCTCAGGTGGGTATACCAAAC, for which the PBM binding z-score was 3.14.
As to AGAATGAGCTTATTAAGATCAGGGAATTGCGGTC, the PBM binding z-score is -0.238.
In turn, TCTCGGAGGACACGACAGGTCAGAGCTCGACATC returned a PBM binding z-score of 1.27.
For TCTTGTAGATCAGGCAGGTTAAGAAAGCCTGAGT, the PBM binding z-score stood at 0.175.
The sequence GATACAGGGTCAGCTAGAGGCCAAAGTATGGAAA showed a PBM binding z-score of 4.24.
For CCTATTAGTTGACCATAAGGGTAACCGAAGCTCG, the PBM binding z-score turned out to be 0.536.
ATCTCTAGGTAAAGATAGTTCAGTGGATGCAAAT displayed a PBM binding z-score of 0.971.
The sequence CAGCCTAGGTCAGTGCCAGTATAGGAGGAACGTT gave a PBM binding z-score of -0.0213.
